# Results filed as inconclusive are left out. Where a call stands in place of a potency, no number is given. Calls of active or inactive are those of the source. Calls come from the whole dose curve; as a rule, active = well fitted curve in the direction sought with a large enough effect; inconclusive = small, poorly fitted or top-dose-only effect, or another doubt; inactive = no such curve, though single readings can be large; an effect the other way counts as inactive or inconclusive.
# How the values were obtained:
# [1] = target: Aldehyde dehydrogenase, mitochondrial (Homo sapiens) (UniProt P05091); assay: qHTS for Inhibitors of the Aldehyde Dehydrogenase Family (ALDH2) Primary screen (AID 2061308); conditions: ALDH2 enzyme inhibition qHTS, 1536-well; series mostly up to 56 µM; note: nearly all actives have a fitted effect of over 55% in size
# [2] = target: Retinaldehyde dehydrogenase 3 (Homo sapiens) (UniProt P47895); assay: qHTS for Inhibitors of the Aldehyde Dehydrogenase Family (ALDH1A3) Primary screen (AID 2061315); conditions: ALDH inhibition qHTS; series mostly up to 56 µM
Structure (SMILES),Potency [1],Potency [2]
COc1cccc(CNc2ccc(S(=O)(=O)Nc3ccccc3)cc2)c1O,inactive,inactive
N#Cc1ccc(NS(=O)(=O)c2ccc(NC(=O)Cc3ccc(Cl)c(Cl)c3)cc2)cc1,inactive,inactive
Cc1cc2c(s1)c1c(n2C)C(=O)N(Cc2ccccc2F)C1,inactive,inactive
Cc1ccccc1C(=O)n1ccc2cc(-c3nc(NC(=O)Cc4ccc5c(c4)OCO5)sc3C)ccc21,inactive,inactive
O=C1CCCC2=C1C(c1ccncc1Br)N=C(Nc1nc3ccccc3o1)N2 (centres undefined),inactive,inactive
CN(C)CC(=O)NC1CCCc2c1cnn2-c1ccc(F)cc1F (centres undefined),inactive,inactive
FC(F)(F)c1cccc(N2CCN(C(=S)Nc3nccc4ccccc34)CC2)c1,inactive,inactive
Cc1cc(C)nc(NC(=S)N2CCN(c3cnccn3)CC2)c1,inactive,inactive
O=C1c2ccccc2C(=O)N1c1cccc(O)c1,inactive,inactive
COc1cccc(C2=Nn3c(nnc3-c3cc(OC)cc(OC)c3)SC2)c1,inactive,inactive
O=C(OCC#CCSc1nnc(-c2cccc3ccccc23)o1)c1cccc2[nH]ccc12,inactive,inactive
C=CCNc1oc(-c2cccc3ccccc23)nc1C#N,inactive,inactive
O=S(=O)(Nc1ccccc1F)c1ccc(O)c2ncccc12,inactive,inactive
Cc1cc(C)nc(NC(=S)N2CCN(c3ccc4occc4c3)CC2)c1,inactive,inactive
CN(CCc1cnc[nH]1)c1ncnc2ccc(-c3ccc4c(c3)OCO4)cc12,inactive,inactive
Clc1ccc(CSc2nc3ncc(Br)cc3[nH]2)cc1Cl,inactive,inactive
COC(=O)c1ccccc1NC(=O)c1ccc(F)cc1,inactive,inactive
COc1ccc(OC)c(C2=Nn3c(nnc3-c3ccccc3OC)SC2)c1,inactive,inactive
CC(C)(C)OC(=O)CC(=O)NNC(=O)c1nc2ccccc2[nH]1,inactive,inactive
COc1ccc(C(=O)Nc2nc(-c3ccccc3)cs2)c(OC)c1,inactive,inactive
O=C1CCCC2=C1C(c1[nH]ncc1Cl)NC(=NCc1ccccn1)N2 (centres undefined),inactive,inactive
CCc1cccc(CC)c1NC(=O)c1nn(C)c2c1CCc1cnc(Nc3ccc(C(=O)NC4CCN(C)CC4)cc3OC(F)(F)F)nc1-2,inactive,inactive
